Out of some 340,000 compounds screened, about 2,100 (0.62%) were called active.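 How the source made its calls: active means first-screen hits whose inhibition reached a set limit at any dose in the follow-up dose series; inconclusive means inhibition above the set first-screen limit but never retested; inactive means the rest.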 Only a sample is shown. Potency and affinity values are given separately.
These compounds were tested against Rac GTPase-activating protein 1 (Homo sapiens) (UniProt Q9H0H5) (assay: MgcRacGAP GTPase-activating activity inhibitors, confirmation, biochemical, ADP Hunter fluorescence, primary and confirmatory (AID 624330;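 further: fluorescence reports GDP produced by GAP-driven GTP hydrolysis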)). Conditions: MgcRacGAP-stimulated Rac1 GTP hydrolysis, at 30 µM, hits give high values, GST-tagged Rac1 F28L mutant substrate.
Sequence of Rac GTPase-activating protein 1 (Homo sapiens) (Q9H0H5 whole entry, looked up): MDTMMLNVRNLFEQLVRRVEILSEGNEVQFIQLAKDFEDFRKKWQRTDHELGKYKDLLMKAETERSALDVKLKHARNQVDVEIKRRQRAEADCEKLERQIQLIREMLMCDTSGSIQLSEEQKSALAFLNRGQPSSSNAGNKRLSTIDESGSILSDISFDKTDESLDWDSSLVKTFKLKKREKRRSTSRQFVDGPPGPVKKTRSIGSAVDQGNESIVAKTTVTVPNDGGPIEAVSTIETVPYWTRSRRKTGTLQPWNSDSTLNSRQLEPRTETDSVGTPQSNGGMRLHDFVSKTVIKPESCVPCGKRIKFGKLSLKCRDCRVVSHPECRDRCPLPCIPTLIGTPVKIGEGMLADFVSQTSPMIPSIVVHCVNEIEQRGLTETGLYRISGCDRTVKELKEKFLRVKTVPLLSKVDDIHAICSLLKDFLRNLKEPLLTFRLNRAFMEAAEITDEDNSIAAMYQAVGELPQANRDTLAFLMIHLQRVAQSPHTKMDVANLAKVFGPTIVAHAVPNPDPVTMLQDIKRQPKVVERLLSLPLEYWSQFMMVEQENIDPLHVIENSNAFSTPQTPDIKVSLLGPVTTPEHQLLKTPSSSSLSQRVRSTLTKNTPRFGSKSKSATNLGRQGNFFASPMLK

inhibition, inactive:
COCCCNC(=O)CC1C[C@H](C(=O)N2CCOCC2)[C@@]2(CCC3CCCC3)c3[nH]c4ccc(OC)cc4c3CCN2C1=O (some centres undefined) 3.79%
O=C(NC1CCN(Cc2ccc(Cl)cc2Cl)CC1)c1ccccc1 5.03%
Cn1c(C(=O)N2CCCC(Nc3ccc(F)cc3)C2)cc2ccccc21 (centres undefined) -8.53%
O=C(O)c1cccc(S(=O)(=O)Nc2ccccc2C(=O)NCCc2ccccc2)c1 4.14%
COc1cc(C(=O)NCCc2ccc3c(c2)OCO3)cc(OC)c1OC -4.93%
COc1cccc(CNCc2ccc3c(c2)OCO3)c1 31.8%
COc1cc(CC(=O)NCc2ccc3c(c2)OCO3)cc(OC)c1OC 4.17%
Fc1cccc(CNCc2ccc3c(c2)OCO3)c1 3.78%
CC1(C)CC(=O)C=C(c2cccc(OC(=O)c3ccc(-c4ccccc4)cc3)c2)C1=O 11.9%
CCOc1ccc(NC(=O)CN2CCN(c3ccc(F)cc3)CC2)cc1S(=O)(=O)N1CCCC1 10.6%
CN(CC(O)COc1ccc(S(=O)(=O)N2CCOCC2)cc1)C1CCCCC1 (centres undefined) 10.6%
O=C(CSc1nnnn1Cc1ccccc1)Nc1cccc(F)c1 8.78%
Nc1ccc(C(=O)C(=O)c2ccc(N)cc2)cc1 6.66%
N=C(N)c1ccc(N)cc1 10.7%
CC(NC(=O)COc1cccc(Br)c1)C(=O)O (centres undefined) 3.37%
CCc1sc(C(=O)Nc2ccc(N3CCOCC3)cc2)cc1C 9.93%
CCOC(=O)/C(C#N)=C\C=C1C=CN(C)C=C1 10.4%
CN1C(=S)SC(N(O)C=C2C=CC(=O)C=C2)C1(C)C (centres undefined) 24.5%
COc1ccc(C(CNC(=O)c2ccc(NS(=O)(=O)c3ccc4c(c3)OCCO4)cc2)N(C)C)cc1 (centres undefined) -0.2%
CCC(C)(c1ccc(C=O)s1)c1ccc(C=O)s1 6.23%
COc1ccc2c(CC(=O)NNC(=O)c3cccs3)coc2c1 5.91%
Cc1ccc2c(CC(=O)NCc3cccs3)coc2c1 3.76%
Cc1ccc2c(CC(=O)NNC(=O)c3ccccc3)coc2c1 6.09%
Cc1ccc2c(CC(=O)NNC(=O)c3ccccc3O)coc2c1 -8.73%
CN(C)CC1(c2ccccc2)CCCC1 -6.5%
CC1CCCCN1C(=S)Nc1ccc(OC(F)F)cc1 (centres undefined) 2.05%
O=c1[nH]c2ccccc2cc1CN(Cc1ccco1)S(=O)(=O)c1ccccc1 5.99%
CC(C)(C)NC(=O)C(c1ccc(-c2ccccc2)cc1)N(C[C@H]1CC[C@@H]([C@@H]2CC[C@H](CO)O2)O1)C(=O)c1ccccc1F (some centres undefined) 3.69%
O=C(O)Cn1nc(-c2ccccc2)ccc1=O -3.67%
Cc1ccc(-c2csc(/C(C#N)=C/Nc3ccc4c(c3)OCCO4)n2)cc1 16.1%
CCN(CC)CCOC(=O)c1ccc(N/C=C(/C#N)c2nc(-c3ccc(OC)cc3)cs2)cc1 10.3%
CCN(CC)CCOC(=O)c1ccc(N/C=C(/C#N)c2nc(-c3cc4ccccc4oc3=O)cs2)cc1 26.6%
COc1ccc(-c2csc(/C(C#N)=C/Nc3ccc4c(c3)OCCO4)n2)cc1 2.83%
c1ccc(-c2ncc(CSc3nncn3-c3ccccc3)s2)cc1 1.96%
Cn1cc(SCC(=O)Nc2ccc3c(c2)OCO3)c2ccccc21 5.29%
O=C(NCc1ccccc1Cl)c1ccccc1CCc1ccccc1 6.88%
Cc1ccc(NC(=O)C2=CC=CN3CCS(=O)(=O)N=C23)cc1 2.18%
CCc1ccc(NC(=O)C2=CC=CN3CCS(=O)(=O)N=C23)cc1 7.78%
CN(C)C(=O)CCc1nc2sc3c(c2c(=O)[nH]1)CCCC3 18%
NC(=O)Cn1cc(/C=N\NS(=O)(=O)c2ccc(Cl)cc2)c2ccccc21 20%
COC(=O)c1ccc(NC(=S)N2CCN(Cc3ccc(Cl)cc3)CC2)cc1 -0.55%
CN1C(=O)/C(=C/c2coc3ccc(O)cc3c2=O)SC1=S 11.2%
O=C1NC(=S)S/C1=C\c1coc2ccc(O)cc2c1=O 7.3%
CSC1=NSC2=NC(=O)/C(=C/c3coc4ccc(O)cc4c3=O)C(=N)N12 14.1%
O=C1NN(c2ccccc2)C(=O)/C1=C\c1coc2ccc(O)cc2c1=O 23.8%
COc1ccc(CCNC(=O)c2cccc(S(=O)(=O)N3CCCCC3)c2)cc1 8.12%
C[C@H]1CN([C@@H](C)CO)C(=O)c2cccc(NC(=O)Nc3ccc(F)cc3)c2O[C@@H]1CN(C)Cc1ccc(C(=O)O)cc1 2.98%
O=C(NCc1ccccn1)C1Nc2ccc(C(F)(F)F)cc2C2C=CCC12 (centres undefined) 24.7%
O=c1cc(CNc2cc(Cl)ccc2Cl)nc2sccn12 2.5%
CCN(CC)C(=O)C(Sc1nnnn1-c1ccc(O)cc1)c1ccccc1 (centres undefined) 3.92%
Cc1c(Br)cnn1C(C)C(=O)N1CCN(c2ccc(F)cc2)CC1 (centres undefined) 3.49%
COc1cc(/C=C/C(=O)OCC(=O)Nc2ccc([N+](=O)[O-])cc2)ccc1O 4.8%
COc1cc(NC(=O)COC(=O)/C=C/c2ccc(OC)c(OC)c2)cc(OC)c1 -0.81%
O=C(COC(=O)/C=C/c1cccc(F)c1)Nc1ccccc1 -19.5%
O=C(/C=C/c1cccc(Cl)c1)OCc1cn2cc(Cl)ccc2n1 11.7%
COc1cccc(/C=C/C(=O)NCc2cn3cc(Cl)ccc3n2)c1 2.4%
COc1cc(/C=C/C(=O)OCC(=O)Nc2cc(C)c(C)cc2[N+](=O)[O-])ccc1O 9.32%
COc1cc(/C=C/C(=O)OCC(=O)Nc2ccccc2Sc2ccc(Cl)cc2)ccc1O 16.7%
COc1cc(/C=C/C(=O)OCC(=O)Nc2ccc(Cl)cn2)ccc1O 21.2%

Reference: PubChem BioAssay AID624330 (Southern Research Specialized Biocontainment Screening …, 2012)
